Results filed as inconclusive are left out. Active and inactive are the calls of the source. Calls follow the shape of the dose curve; as a rule, active = well fitted curve in the direction sought with a large enough effect; inconclusive = small, poorly fitted or top-dose-only effect, or another doubt; inactive = no such curve, though single readings can be large; an effect the other way counts as inactive or inconclusive.
Assays:
[1] = qHTS for Inhibitors of Plasmodium falciparum (DD2) proliferation (AID 504314);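 also: parasite DNA measured by SYBR Green fluorescence after red cell lysis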
Procedure, shortened: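 SYBR Green DNA-fluorescence growth assay: infected RBCs at 0.3% parasitemia, 2.5% hematocrit, 72 h compound exposure, 37C, 5% CO2; overnight lysis with dye at RT; normalized to 0.29 uM artemisinin and vehicle.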

[2] = qHTS for Inhibitors of Plasmodium falciparum (GB4) proliferation (AID 504315); also: nearly all actives have a fitted effect of over 50% in size
Procedure, shortened: (§1)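 Parasite growth measured as SYBR Green DNA fluorescence (ex 485, em 535 nm) after overnight lysis following 72 h culture at 37 °C, 0.3% parasitemia, 2.5% hematocrit. Values normalized against DMSO and 0.29 uM artemisinin controls, with plate-stack correction.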

[3] = qHTS for Inhibitors of Plasmodium falciparum (7G8) proliferation (AID 504316); also: series mostly up to about 6.7 µM; nearly all actives have a fitted effect of over 65% in size
Procedure, shortened: as §1

[4] = qHTS for Inhibitors of Plasmodium falciparum (HB3) proliferation (AID 504318); also: nearly all actives have a fitted effect of over 60% in size
Procedure, shortened: as §1

[5] = qHTS for Inhibitors of Plasmodium falciparum (CP250) proliferation (AID 504320)
Procedure, shortened: as §1

Measured: Potency

COC/C=C/C1=CC2=CC(=O)C(C)(OC(=O)c3cnc4ccccc4n3)C(=O)C2=CN1c1ccccc1 (stereo not given)
inactive: [1] | [2] | [3] | [4] | [5]

COC/C=C/C1=CC2=CC(=O)C(C)(OC(=O)c3cnc4ccccc4n3)C(=O)C2=CN1Cc1ccccc1 (stereo not given)
inactive: [1] | [2] | [3] | [4] | [5]

COC(=O)C1=C(C(=O)OC)[C@@H]2N(C)c3ccc(OC)cc3[C@@]23C[C@@H](C(=O)OC)N(C(=O)COCc2ccccc2)C3=N1
inactive: [1] | [2] | [3] | [4] | [5]

COC(=O)CCC(=O)OC1(C)C(=O)C2=CN(C3CC3)C(c3ccc(OC)cc3)=CC2=C(Br)C1=O (stereo not given)
inactive: [1] | [2] | [3] | [4] | [5]

COC(=O)CCCC1=CC2=CC(=O)C(C)(OC(=O)c3cccs3)C(=O)C2=CN1Cc1ccc2c(c1)OCO2 (stereo not given)
inactive: [1] | [2] | [3] | [4] | [5]

COc1ccc(-c2nc3c(c4c2C[C@H](c2ccccc2)OC4)CN(S(=O)(=O)c2ccc4c(c2)OCCN4C)CC3)c(C)c1
inactive: [1] | [2] | [3] | [4] | [5]

COC(=O)C1=C(C)N(Cc2ccccc2)C(=O)N[C@H]1c1ccc(Br)cc1
inactive: [1] | [2] | [3] | [4] | [5]

C=C(C(C)=O)C(O)C=Cc1ccco1 (stereo not given)
inactive: [1] | [2] | [3] | [4] | [5]

CCOC(=O)CN1C(=O)N[C@@H](c2ccco2)C(C(C)=O)=C1C
inactive: [1] | [2] | [3] | [4] | [5]

CCOC(=O)NN=C1C[C@@H](O)[C@@H](O)[C@@H]2[C@H]3C(=O)N(C4CCCCC4)C(=O)[C@@H]3CC[C@@H]12
inactive: [1] | [2] | [3] | [4] | [5]

CCN(CC)CCCN1C=C2C(=O)C(C)(OC(=O)C3CCCC3)C(=O)C(c3ccccc3)=C2C=C1CCCC(=O)OC (stereo not given)
inactive: [1] | [2] | [3] | [4] | [5]

COC(=O)C1=C(C(=O)OC)[C@@H]2N(C)c3ccccc3[C@@]23C[C@@H](C(=O)OC)N(C(=O)COCc2ccccc2)C3=N1
inactive: [1] | [2] | [3] | [4] | [5]

CC1(OC(=O)c2ccc(Cl)nc2)C(=O)C=c2cc(-c3ccsc3)ncc2=C1OC(=O)C1CCCC1 (stereo not given)
inactive: [1] | [2] | [3] | [4] | [5]

CCO[C@H](c1cc(OC)cc([N+](=O)[O-])c1OC)[C@H](C)C=CCC(=O)OC
inactive: [1] | [2] | [3] | [4] | [5]

COC(=O)CCC(=O)OC1(C)C(=O)C2=CN(CC3CC3)C(c3ccc(OC)cc3)=CC2=C(Br)C1=O (stereo not given)
inactive: [1] | [2] | [3] | [4] | [5]

CCN1C(=O)N[C@@H](c2ccco2)C(C(C)=O)=C1C
inactive: [1] | [2] | [3] | [4] | [5]

COC(=O)C1=C(C)N(CC2CC2)C(=O)N[C@H]1c1ccccc1
inactive: [1] | [2] | [3] | [4] | [5]

COc1ccc(C2=CC3=C(Br)C(=O)C(C)(OC(=O)c4ccco4)C(=O)C3=CO2)cc1 (stereo not given)
inactive: [1] | [2] | [3] | [4] | [5]

COc1cccc(CC(=O)N2CCc3nc(-c4ccccc4)c4c(c3C2)CO[C@@H](C)C4)c1
inactive: [1] | [2] | [3] | [4] | [5]

CCCCC1=CC2=CC(=O)C(C)(OC(=O)CC)C(=O)C2=CN1CCN1CCOCC1 (stereo not given)
inactive: [1] | [2] | [3] | [4] | [5]

COC/C=C/C1=CC2=CC(=O)C(C)(OC(=O)c3cnc4ccccc4n3)C(=O)C2=CN1CC1CC1 (stereo not given)
inactive: [1] | [2] | [3] | [4] | [5]

CC1(OC(=O)CCc2ccccc2)C(=O)C=C2C=C3CCCN3C=C2C1=O (stereo not given)
inactive: [1] | [2] | [3] | [4] | [5]

CC[C@@H](C)CN1C(=O)N[C@@H](CCc2ccccc2)C(C(C)=O)=C1C
inactive: [1] | [2] | [3] | [4] | [5]

CCOC(=O)NN=C1C[C@@H](O)[C@@H](O)[C@@H]2[C@H]3C(=O)N([C@@H](C)c4ccccc4)C(=O)[C@@H]3CC[C@@H]12
inactive: [1] | [2] | [3] | [4] | [5]

COCCN1C(=O)N[C@@H](c2ccccc2)[C@H](C(=O)OC)[C@H]1C
inactive: [1] | [2] | [3] | [4] | [5]

COC(=O)CCC(=O)OC1(C)C(=O)C=C2C=C(C3CC3)N(C3CCCC3)C=C2C1=O (stereo not given)
inactive: [1] | [2] | [3] | [4] | [5]

COCCN1C(=O)N[C@@H](c2cccc(C(F)(F)F)c2)C(C(=O)OC)=C1C
inactive: [1] | [2] | [3] | [4] | [5]

CCOC(=O)CCCNC(=O)N1CCc2nc(-c3ccccc3)c3c(c2C1)CO[C@@H](C)C3
inactive: [1] | [2] | [3] | [4] | [5]

CCOC(=O)CN1C(=O)N[C@@H](c2cccs2)C(C(C)=O)=C1C
inactive: [1] | [2] | [3] | [4] | [5]

CC1(OC(=O)CCc2ccccc2)C(=O)C=C2C=C(c3ccc(C#N)cc3)N(CCc3ccccn3)C=C2C1=O (stereo not given)
inactive: [1] | [2] | [3] | [4] | [5]

COC(=O)CCCC1=CC2=CC(=O)C(C)(OC(=O)c3cccs3)C(=O)C2=CN1CCCCO (stereo not given)
inactive: [1] | [2] | [3] | [4] | [5]

COC[C@@H](O)[C@@H](OC)[C@H](OC)[C@H](Cc1c(OC)cc(OC)cc1OC)OC
inactive: [1] | [2] | [3] | [4] | [5]

CC#CCN1C(=O)N[C@@H](c2ccccc2)C(C(=O)OC)=C1C
inactive: [1] | [2] | [3] | [4] | [5]

COC(=O)C1=C(C)N(Cc2ccccc2)C(=O)N[C@H]1c1ccco1
inactive: [1] | [2] | [3] | [4] | [5]

CCCCC1=CC2=CC(=O)C(C)(OC(=O)CC)C(=O)C2=CN1c1cccc(C#N)c1 (stereo not given)
inactive: [1] | [2] | [3] | [4] | [5]

CC1(OC(=O)CCc2ccccc2)C(=O)C=C2C=C(c3ccc(C#N)cc3)N(CCN3CCOCC3)C=C2C1=O (stereo not given)
inactive: [1] | [2] | [3] | [4] | [5]

COC(=O)N[C@H](CC(C)=O)c1ccc(Cl)cc1
inactive: [1] | [2] | [3] | [4] | [5]

CCOC(=O)CN1C(=O)N[C@@H](c2cccc(F)c2)C(C(C)=O)=C1C
inactive: [1] | [2] | [3] | [4] | [5]

CC1(OC(=O)C2CCCC2)C(=O)C=C2C=C(c3ccsc3)N(CCCCO)C=C2C1=O (stereo not given)
inactive: [1] | [2] | [3] | [4] | [5]

CCN1C(=O)NC(c2ccco2)C(C(=O)OC)=C1C (stereo not given)
inactive: [1] | [2] | [3] | [4] | [5]

COC(=O)N[C@H](C(C(=O)OC)=C(C)NCc1ccccc1)c1cccc(F)c1
inactive: [1] | [2] | [3] | [4] | [5]

CC(=O)Nc1ccc(S(=O)(=O)N2CCc3nc(COc4ccccc4)c4c(c3C2)CO[C@@H](C)C4)cc1
inactive: [1] | [2] | [3] | [4] | [5]

COC(=O)C1=C(C(=O)OC)[C@@H]2N(Cc3ccccc3)c3ccccc3[C@@]23C[C@@H](C(=O)OC)N(C(=O)C2CCC2)C3=N1
inactive: [1] | [2] | [3] | [4] | [5]

From PubChem BioAssay (NCATS)
